# Assay outcomes deposited in PubChem by Sanford-Burnham Center for Chemical Genomics.
# Only some compounds are listed: those with a hit (about 2.6% of all), similar ones and a draw of the others.
# APOBEC3A inh: blocks human APOBEC3A ssDNA deamination; P31941; recombinant A3A, FAM/TAMRA ssDNA deamination fluorescence; inhibition, % at 20 µM; 330,000 compounds, 0.41% hits; AID 493011;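 active = at least 40% inhibition at 20 µM here, with at most 30% in a related deaminase screen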;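 also: plate controls were A3A with DMSO for no effect and wells lacking A3A enzyme for full effect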
# PHOSPHO1 block: PHOSPHO1 (human) inhibition. Q8TCT1. recombinant PHOSPHO1, absorbance phosphatase assay. inhibition, % at 13.3 µM. 290,000 compounds, 1.1% hits. AID 1565; in the data active = inhibition above about 60%
# eIF4H inh: inhibitors of RNA binding by human eIF4H; Q15056; 290,000 compounds, 0.94% hits; AID 2012; eIF4H fluorescence polarization binding assay; inhibition, % at 35 µM;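 also: calls also rest on retests at 20 µM and on dose response follow-up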
# APOBEC3G inh: blocks human APOBEC3G single-stranded DNA deamination; Q9HC16; recombinant A3G, ssDNA deamination FAM/TAMRA fluorescence; inhibition, % at 20 µM; 330,000 compounds, 0.28% hits;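 active = inhibition of at least 40% at 20 µM, with no more than 30% in the related APOBEC3A deaminase screen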;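 also: plate controls were DMSO wells with A3G for no effect and wells lacking A3G enzyme for full effect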
# Target sequence (Q9HC16 whole entry, looked up): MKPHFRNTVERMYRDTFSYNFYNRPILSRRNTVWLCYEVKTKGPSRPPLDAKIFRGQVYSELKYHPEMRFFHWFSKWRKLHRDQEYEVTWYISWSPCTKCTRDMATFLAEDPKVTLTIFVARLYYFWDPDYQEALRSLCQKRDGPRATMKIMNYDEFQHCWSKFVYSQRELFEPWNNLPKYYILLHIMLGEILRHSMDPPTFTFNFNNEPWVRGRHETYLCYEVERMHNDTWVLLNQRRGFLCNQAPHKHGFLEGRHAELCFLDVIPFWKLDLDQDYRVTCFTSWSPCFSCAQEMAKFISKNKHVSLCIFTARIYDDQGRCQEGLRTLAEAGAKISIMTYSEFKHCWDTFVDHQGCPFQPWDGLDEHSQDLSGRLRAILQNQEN
# MLLE-PAM2 inh: inhibitors of microRNA-mediated deadenylation, human PABP1 MLLE binding; P11940; GST-MLLE / FITC-PAM2 fluorescence polarization; inhibition, % at 20 µM; 360,000 compounds, 0.36% hits; in the data active = inhibition above about 35%, passing the limit was not always enough;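 also: plate controls were DMSO wells with GST-MLLE for no effect and wells lacking GST-MLLE protein for full effect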
# PABP polyA inh: blocks human PABP binding to poly(A) RNA. fluorescence polarization. calls only at 35 µM. 290,000 compounds, 1% hits;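 also: calls also rest on retests at 20 µM and on dose response follow-up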
# An asterisk follows results filed as active; i = inactive; ? = inconclusive; · = no result shown; + = active, no number. Unless noted, no rule for the calls is given here.
SMILES,APOBEC3A inh,PHOSPHO1 block,eIF4H inh,APOBEC3G inh,MLLE-PAM2 inh,PABP polyA inh
NC(=S)n1[nH]c(-c2ccc([N+](=O)[O-])cc2)c(N=Nc2ccccc2[N+](=O)[O-])c1=O,·,-5.1,38.4,·,32.3,i
COc1ccc(CCN(C(=O)C(F)(F)F)C(C(=O)NC2CCCCC2)c2ccc(C)s2)cc1OC (centres undefined),-4.7,9.7,-4.4,-6.9,5.7,i
O=C(O)c1ccc(Cn2cnc3cccnc32)cc1,-2.1,·,55.3,-6.6,43.0*,i
CC(C)(C)c1ccc(C(=O)Nc2ccc(N3CCOCC3)cc2)cc1,-3.2,8.5,-2.1,-6.8,5.0,i
c1ccc(-c2nn3c(Cn4nnc5ccccc54)nnc3s2)nc1,1.7,41.4,69.7*,18.8,30.4,i
CCC1CCCCN1C(=S)NC(=O)c1cccc([N+](=O)[O-])c1 (centres undefined),-0.2,7.7,-19.0,-1.2,42.2*,i
CCC1=C/C(=C/c2sc3ccccc3[n+]2CC)CC(C)(C)C1,20.7,-3.0,-0.7,15.3,·,i
S=C1NC2=C(CCC/C2=C\c2ccc(Cl)cc2)C(c2ccc(Cl)cc2)N1 (centres undefined),-0.8,91.8*,7.8,-0.2,-83.9,i
CCCS(=O)(=O)NC(=O)C1(C)CCN(C(=O)c2c(C)noc2C)C1 (centres undefined),·,·,·,·,6.0,·
COc1ccc(-n2ncc3c2CC(C)(C)CC3NC(=O)CCn2cncn2)cc1 (centres undefined),6.9,89.8*,-7.4,-3.2,2.6,i
O=C(Nc1ccc([N+](=O)[O-])cc1)c1cccc(S(=O)(=O)Nc2ccccn2)c1,1.0,23.0,-4.2,-3.1,14.7,i
CCCCC(=O)Nc1nc(C)c(-c2csc(Nc3cc(Cl)ccc3OC)n2)s1,-5.4,98.7*,-4.8,-4.1,5.0,i
Cc1cc(C(F)(F)F)nn1CC(=O)NNC(=S)Nc1ccc(Cl)cc1,-0.7,90.7*,5.2,-1.0,29.4,i
CCOC(=O)CNc1ccc2c(c1)OCO2,-5.7,13.2,?,-6.2,127.4,+
CCn1c(N)c(C(=O)NCCCOC)sc1=S,-4.1,49.9,1.2,25.6,20.9,i
COc1ccc(C)cc1-n1nnnc1SCC(=O)NC(=O)NCc1ccco1,17.8,2.9,71.6*,10.5,-42.0,i
N#C/C(=C\c1ccc(-c2ccccc2C(=O)O)o1)c1nc2ccccc2[nH]1,-1.1,39.9,79.3,-12.6,-125.7,+
CN(C)c1ccc(/C=C/c2cc[n+]([O-])cc2)cc1,-11.8,15.6,?,-16.6,·,?
CN(C)CCCNC(=O)C[C@H]1C[C@H](C(=O)N2CCOCC2)[C@@]2(C)c3[nH]c4cc(CCC(=O)N(C)C)ccc4c3CCN2C1=O,1.0,·,·,-2.6,-11.3,·
Cc1ccc(Cc2cnc(NC(=O)/C(C#N)=C/c3ccc(-c4ccccc4[N+](=O)[O-])o3)s2)cc1,1.4,23.3,54.0,-1.6,-12.0,i
COC(=O)CCC(=O)OC1(C)C(=O)C=C2C=C(C3CC3)N(CCCCO)C=C2C1=O (centres undefined),1.2,30.9,37.8,9.2,2.4,i
O=C(O)Cc1n[nH]c(=O)c2ccccc12,-4.5,-1.0,1.1*,-8.7,1.6,i
O=C(O)c1ccccc1N=Nc1c(O)[nH]c2ccc([N+](=O)[O-])cc12,14.4,46.3,34.4,-4.5,7.9,i
Cn1cnnc1Sc1nc2ccccc2nc1NS(=O)(=O)c1ccccc1,-0.6,62.2*,?,6.6,11.0,?
CCN(CC(=O)Nc1c(F)cccc1F)C(=O)c1ccc(=O)n(Cc2ccccc2)n1,2.8,42.8,-3.7,-1.4,6.8,i
Cc1ccc(S(=O)(=O)NCc2ccc(C(=O)N3CCN(c4ccccc4)CC3)cc2)cc1,-0.2,73.1*,-7.0,-0.8,10.4,i
CCSc1nc2sc3c(c2c(=O)n1C1CCCCC1)CCN(C)C3,·,60.2*,11.1,·,-17.2,i
COc1cc(OC)cc(C(=O)c2c(C)c(C#N)c3ccccn23)c1,1.8,36.0,4.4,-5.8,-1.4,i
N#C/C(=C(/O)COC(=O)CCc1ccc(S(=O)(=O)N2CCOCC2)cc1)c1nc2ccccc2[nH]1,-0.7,21.0,81.0,3.4,-12.1,+
CC1(C)Cc2c(sc3nc(=S)[nH]c(N)c23)CO1,-4.5,-45.5,0.4,2.1,·,i
